# Experimental data taken from PubChem BioAssay (NCATS).
# Where “and” joins values, the source holds several entries; their conditions need not be identical. Equal entries are not always repeated. Values without a mark were called inactive. Records with an inconclusive call do not appear. Calls of active or inactive are those of the source. Unless noted, calls follow the shape of the dose curve; as a rule, active = well fitted curve in either direction with a large enough effect (not every such curve was filed as active); inconclusive = small, poorly fitted or top-dose-only effect, or another doubt; inactive = flat fitted curve, though single readings scatter.
# Tests used:
# [1] = target: Lysosomal acid glucosylceramidase (Homo sapiens) (UniProt P04062); assay: Glucocerebrosidase-p2 (AID 348; in the data active = potency below about 10 µM; also: potency is read from the fitted curve at half-maximal effect); conditions: purified GBA, blue fluorogenic substrate, 40 min
# Summary of the method: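 Normal human glucocerebrosidase (0.2 nM) with blue fluorogenic substrate (80 uM final) in citrate/phosphate pH 5.9 with 10mM sodium taurocholate, 0.01% tween-20; 40 min RT, NaOH/glycine stop; fluorescence Ex 365/Em 440; AC50 from a titration from 0.6 nM upwards.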
# [2] = AP1 Signaling Pathway (AID 357); conditions: ME-180 AP-1-bla reporter, EGF-induced, beta-lactamase ratio, 5 h; series mostly up to 17.2 µM;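 also: ME-180 reporter cells stimulated with EGF at its EC50 level; % is scaled to controls: 0 for no effect and ±100 for the full control effect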
# Summary of the method: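 Cells are seeded overnight, exposed to compound titrations and an EC50 level of EGF for 5 hours at 37 °C, then loaded with CCF4 dye for 2.5 hours. Beta-lactamase activity under the AP-1 element is read as a blue/green ratio.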
# [3] = NFAT Signaling Pathway (AID 444); conditions: Jurkat NFAT-bla M1, carbachol, beta-lactamase ratio, 5 h;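 also: carbachol stimulus at about its EC50 of 1 µM final; % is scaled to controls: 0 for no effect and ±100 for the full control effect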
# Summary of the method: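 Read-out: CCF4 FRET ratio (460 nm/530 nm) after 1 h RT dye loading, used for %activity and AC50 from titration series. Cells: Jurkat NFAT-β-lactamase/M1 line, treated with compound plus 1 uM carbachol for 5 h, 37 °C.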
# [4] = Stat Signaling Pathway (AID 446); conditions: ME-180 (cervical carcinoma) SIE beta-lactamase reporter, IL-6 stimulated, 5 h;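 also: ME-180 cervical cancer cells given 40 pM IL-6 alongside compound; SIE-controlled beta-lactamase reporter measured as 460/530 nm FRET emission ratio; % is scaled to controls: 0 for no effect and ±100 for the full control effect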
# Summary of the method: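 Compound effects on IL-6-induced STAT reporter activity were measured in ME-180 cells. After overnight culture, cells were co-treated with 40 pM IL-6 for 5 hrs before beta-lactamase substrate loading at room temperature.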
# [5] = target: Glucocorticoid receptor (Homo sapiens) (UniProt P04150); assay: GR-GFP Redistribution (AID 450;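 active = compounds whose dose series gives a full or clear partial fitted curve of increased nuclear translocation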; also: potency is read from the fitted curve at half-maximal effect); conditions: U2OS GR-GFP nuclear translocation, laser cytometry, 2 h
# [6] = Cell Viability - Jurkat (AID 426;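 active = dose-dependent loss of cell ATP signal giving a full or clear fitted curve, ranked by lower potency value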;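 also: potency is read from the fitted curve at half-maximal effect; cells exposed to compound for 40 hours at 37 °C before ATP read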); conditions: qHTS
# Summary of the method: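 Luminescent ATP read-out (CellTiter-Glo, 20 min at room temperature) after 40 hr compound exposure at 37 °C of Jurkat E6-1 cells, 5000/well. Decreased ATP taken as cytotoxicity; AC50 from standard Hill equation.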
# [7] = Cell Viability - HepG2 (AID 433; calls by dose curve;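 also: potency is read from the fitted curve at half-maximal effect; potency for ATP loss meaning cytotoxicity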); conditions: qHTS
# Summary of the method: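 Cytotoxicity is scored as loss of intracellular ATP in HepG2 cells exposed to compounds for 40 h. Concentration-response curves, normalized to DMSO and 100 uM tamoxifen, give AC50 values.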
# [8] = Cell Viability - BJ (AID 421; calls by dose curve;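 also: potency is read from the fitted curve at half-maximal effect; cells exposed to compound for 40 hours at 37 °C before readout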); conditions: BJ fibroblast viability, qHTS
# Summary of the method: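 Luminescent ATP signal (CellTiter-Glo, 20 min at room temperature) served as the read-out of viable BJ cells after 40 hours of compound treatment. Responses were scaled between DMSO and 100 uM tamoxifen, and AC50 values were obtained by Hill modeling.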
# [9] = Cell Viability - Hek293 (AID 427;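 active = compounds whose dose-response curve shows a full or clear partial loss of cell viability, called from curve shape rather than a numeric limit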;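 also: potency is read from the fitted curve at half-maximal effect; cells exposed to compound for 40 hours at 37 °C before reading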); conditions: qHTS
# Summary of the method: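 Luminescent ATP read-out (CellTiter-Glo, 20 min RT) after 40 hr compound exposure at 37 °C in complete medium. Signal normalized to DMSO (basal) and 100 uM tamoxifen (100% inhibition); concentration-response fitted with the standard Hill equation to give AC50.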
# [10] = Cell Viability - SK-N-SH (AID 435; calls by dose curve;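 also: potency is read from the fitted curve at half-maximal effect; compound exposure lasted 40 h at 37 °C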); conditions: SK-N-SH neuroblastoma cell viability qHTS
# Source text: NIH Chemical Genomics Center [NCGC]
# NIH Molecular Libraries Screening Centers Network [MLSCN]
# National Institutes of Environmental Health Sciences [NIEHS]
# National Toxicology Program [NTP]
# We have developed a 1536-well cell-based assay for quantitative high throughput screening (qHTS) against a number of cell lines to determine in vitro cytotoxicity of small molecules. This particular assay uses the SK-N-SH cell line which is derived from human neuroblastoma.
# NCGC Assay Protocol Summary:
# The CellTiter-Glo luminescent cell viability assay (Promega) is a homogeneous method to measure the number of viable cells in culture. The end point readout of this assay is based on quantitation of intracellular ATP, an indicator of metabolic activity, using the luciferase reaction. Luciferase catalyzes the oxidation of beetle Luciferin to oxyluciferin and light in the presence of ATP. The luminescent signal is proportional to amount of ATP present.
# Using the CellTiter-Glo luminescent cell viability assay, the amount of cellular ATP was measured in the SK-N-SH cell line with complete culture medium following compound treatment for 40 hours. The assay was performed in opaque white Kalypsys 1536-well plates. In the screen, tamoxifen and doxorubicin were used as positive controls. Library compounds were measured for their ability to cause acute toxicity in the cell line, as reflected by a decrease in intracellular ATP levels, in a concentration-dependent manner. Data were normalized to the controls for basal activity (DMSO only) and 100% inhibition (100 uM tamoxifen). AC50 values were determined from concentration-response data modeled with the standard Hill equation.
# qHTS protocol fo CellTiter Glo SK-N-SH cellular assay
# [Step] [Parameter] [Value] [Description]
# 1. Reagent; 5 uL; 1500 SK-N-SH cells/well
# 2. Time; 5 hr; 37 °C incubation
# 4. Controls; 23 nL; Tamoxifen 0.34 uM to 100 uM & Doxorubicin 0.02 nM to 100 uM
# 5. Time; 40 hr; 37 °C incubation
# 6. Reagent; 5 uL; CellTiter Glo reagent
# 7. Time; 20 min; Room Temperature
# 8. Detection; Luminescence; Viewlux plate reader
# Keywords: cell viability, cytotoxicity, SK-N-SH cell line, luminescence, NTPHTS, NTPHTS_NCGC, NIEHS, EPA, DSSTox, MLSMR, MLSCN, NIH Roadmap, qHTS, NCGC
# Glucocorticoid receptor (Homo sapiens), sequence (P04150 whole entry, looked up): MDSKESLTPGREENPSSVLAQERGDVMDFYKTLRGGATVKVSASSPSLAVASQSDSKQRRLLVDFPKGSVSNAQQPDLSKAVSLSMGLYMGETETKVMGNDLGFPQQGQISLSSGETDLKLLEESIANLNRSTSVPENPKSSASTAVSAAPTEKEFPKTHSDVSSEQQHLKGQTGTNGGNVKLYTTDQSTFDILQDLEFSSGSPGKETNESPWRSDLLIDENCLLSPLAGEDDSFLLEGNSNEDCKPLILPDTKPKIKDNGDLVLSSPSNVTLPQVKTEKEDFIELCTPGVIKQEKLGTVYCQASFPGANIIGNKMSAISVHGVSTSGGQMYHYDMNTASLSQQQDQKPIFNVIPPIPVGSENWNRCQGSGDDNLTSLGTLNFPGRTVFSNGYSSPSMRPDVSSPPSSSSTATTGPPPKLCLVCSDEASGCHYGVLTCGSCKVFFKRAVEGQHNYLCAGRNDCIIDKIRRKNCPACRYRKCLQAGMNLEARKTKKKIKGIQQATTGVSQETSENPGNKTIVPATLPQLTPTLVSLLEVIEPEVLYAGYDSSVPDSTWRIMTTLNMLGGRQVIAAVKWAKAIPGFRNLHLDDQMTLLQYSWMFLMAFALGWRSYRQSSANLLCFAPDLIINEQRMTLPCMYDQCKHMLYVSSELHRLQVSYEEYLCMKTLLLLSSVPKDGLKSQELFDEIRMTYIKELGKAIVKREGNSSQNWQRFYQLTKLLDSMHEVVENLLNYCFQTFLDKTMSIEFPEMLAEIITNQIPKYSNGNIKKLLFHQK
# Lysosomal acid glucosylceramidase (Homo sapiens), sequence (P04062 whole entry, looked up): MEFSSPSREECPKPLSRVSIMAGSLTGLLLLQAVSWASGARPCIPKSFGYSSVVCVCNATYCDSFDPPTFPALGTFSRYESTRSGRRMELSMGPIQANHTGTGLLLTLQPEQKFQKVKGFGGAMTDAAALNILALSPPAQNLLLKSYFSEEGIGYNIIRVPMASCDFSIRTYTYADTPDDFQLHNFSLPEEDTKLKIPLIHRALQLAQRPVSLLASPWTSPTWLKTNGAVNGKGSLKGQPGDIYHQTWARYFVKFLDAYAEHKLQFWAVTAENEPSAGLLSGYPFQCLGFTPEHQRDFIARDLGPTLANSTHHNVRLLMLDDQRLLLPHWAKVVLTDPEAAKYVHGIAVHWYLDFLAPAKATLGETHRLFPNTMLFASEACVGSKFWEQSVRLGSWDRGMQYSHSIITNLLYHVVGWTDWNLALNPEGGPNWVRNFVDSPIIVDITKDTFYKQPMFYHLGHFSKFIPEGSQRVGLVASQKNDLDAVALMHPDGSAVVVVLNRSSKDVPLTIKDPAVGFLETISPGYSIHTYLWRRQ
smiles,measurement,setting,value
O=c1[nH]c2ccccc2n1CCCN1CCC(n2c(=O)[nH]c3cc(Cl)ccc32)CC1,Potency,[1],> 11.4 µM
same,outcome,[2],inactive
same,"activity change, negative = inhibition",[3]; at 7.69 µM (top of the series),-18.5%
same,"activity change, negative = inhibition",[3]; at 17.2 µM (top of the series),-16.6% and -16.4%
same,"activity change, negative = inhibition",[3]; at 38 µM (top of the series),-15.8%
same,"activity, negative = inhibition",[4]; at 7.69 µM (top of the series),-2.55%
same,"activity, negative = inhibition",[4]; at 17.2 µM (top of the series),1.15% and 2.02%
same,"activity, negative = inhibition",[4]; at 38 µM (top of the series),-0.208%
C=C1CC[C@@]2(O)[C@H]3Cc4ccc(O)c5c4[C@@]2(CCN3CC2CC2)[C@H]1O5,outcome,[2],inactive
same,"activity change, negative = inhibition",[3]; at 17.2 µM (top of the series),-9.27%
same,"activity, negative = inhibition",[4]; at 17.2 µM (top of the series),2.91%
same,Potency,[5],> 20.6 µM
CCC(COC(=O)c1cc(OC)c(OC)c(OC)c1)(c1ccccc1)N(C)C (stereo unspecified),"activity, negative = inhibition",[4]; at 17.2 µM (top of the series),-7.98%
Clc1cccc(N2CCNCC2)c1,outcome,[2],inactive
same,"activity change, negative = inhibition",[3]; at 38 µM (top of the series),-4.86%
same,"activity, negative = inhibition",[4]; at 38 µM (top of the series),3.38%
same,Potency,[5],> 46 µM
C=C(C)[C@H]1Cc2c(ccc3c2O[C@@H]2COc4cc(OC)c(OC)cc4[C@@H]2C3=O)O1,Potency,[5],> 46 µM
NCC(CC(=O)O)c1ccc(Cl)cc1 (stereo unspecified),outcome,[2],inactive
same,"activity change, negative = inhibition",[3]; at 17.2 µM (top of the series),12.1%
same,"activity, negative = inhibition",[4]; at 17.2 µM (top of the series),6.38%
same,Potency,[5],> 20.6 µM
CN(C)[C@@H]1C(=O)C(C(N)=O)=C(O)[C@@]2(O)C(=O)C3=C(O)c4c(O)cccc4[C@@](C)(O)[C@H]3C[C@@H]12,outcome,[2],inactive
same,"activity, negative = inhibition",[4]; at 17.2 µM (top of the series),-6.17%
same,Potency,[5],> 20.6 µM
C#CCN(C)[C@H](C)Cc1ccccc1,Potency,[5],> 46 µM
NP(N)(=O)NC(=O)c1ccc(F)cc1,Potency,[5],> 46 µM
CCN(CC)C(=O)N[C@@H]1C=C2c3cccc4[nH]cc(c34)C[C@@H]2N(C)C1,outcome,[2],inactive
same,"activity change, negative = inhibition",[3]; at 38 µM (top of the series),-9.69% and -17.6%
same,"activity, negative = inhibition",[4]; at 38 µM (top of the series),4.62%
same,Potency,[5],> 46 µM
C[C@]12C/C(=C/O)C(=O)C[C@@H]1CC[C@@H]1[C@@H]2CC[C@@]2(C)[C@H]1CC[C@]2(C)O,Potency,[6],54.9 µM (active)
same,Potency,[7],> 92 µM
CC(CCc1ccccc1)NC(C)C(O)c1ccc(O)cc1 (stereo unspecified),outcome,[2],inactive
same,"activity, negative = inhibition",[4]; at 17.2 µM (top of the series),22.4%
same,Potency,[5],> 20.6 µM
COC1(CS(=O)c2ccccc2)CCN(CCc2c[nH]c3ccc(F)cc23)CC1 (stereo unspecified),Potency,[5],> 46 µM
Oc1ccccc1-c1ccccc1,Potency,[8],> 92 µM
same,Potency,[9],> 92 µM
same,Potency,[7],> 92 µM
same,Potency,[10],> 92 µM
c1ccc2c(c1)Nc1ccccc1S2,Potency,[8],> 92 µM
same,Potency,[6],> 92 µM
same,Potency,[9],> 92 µM
same,Potency,[7],> 92 µM
same,Potency,[10],> 92 µM
CCCC(C)(COC(N)=O)COC(=O)NC(C)C (stereo unspecified),Potency,[8],> 92 µM
same,Potency,[6],> 92 µM
same,Potency,[9],> 92 µM
same,Potency,[7],> 92 µM
same,Potency,[10],> 92 µM
same,"activity change, negative = inhibition",[3]; at 17.2 µM (top of the series),-6.68%
same,"activity, negative = inhibition",[4]; at 17.2 µM (top of the series),5.53%
CN(C)CCN(C)CCc1ccc(Cl)c(Cl)c1,Potency,[5],> 46 µM
OCCOc1ccccc1,Potency,[8],> 92 µM
same,Potency,[6],> 92 µM
same,Potency,[9],> 92 µM
same,Potency,[7],> 92 µM
same,Potency,[10],> 92 µM
N[C@@H](Cc1ccc(N(CCCl)CCCl)cc1)C(=O)O,Potency,[8],> 92 µM
same,Potency,[6],18.3 µM (active)
c1ccc(C2CC2)c(OCC2=NCCN2)c1,outcome,[2],inactive
same,"activity, negative = inhibition",[4]; at 38 µM (top of the series),-9.49%
same,Potency,[5],> 46 µM
O=c1[nH]c2ccccc2n1C1CCN(CCCC(c2ccc(F)cc2)c2ccc(F)cc2)CC1,Potency,[5],> 46 µM and > 20.6 µM
CCOP(=S)(OCC)Oc1cc(C)nc(C(C)C)n1,Potency,[8],> 92 µM
same,Potency,[6],> 92 µM
same,Potency,[9],> 92 µM
same,Potency,[7],> 92 µM
same,Potency,[10],> 92 µM
NCC(O)c1ccc(O)cc1 (stereo unspecified),Potency,[8],> 92 µM
same,Potency,[6],> 92 µM
same,Potency,[9],> 92 µM
same,Potency,[7],> 92 µM
same,Potency,[10],> 92 µM
c1ccc2c(c1)OCC(C1=NCCN1)O2 (stereo unspecified),outcome,[2],inactive
same,"activity, negative = inhibition",[4]; at 17.2 µM (top of the series),-5.78%
same,Potency,[5],> 20.6 µM
Oc1ccc(Cl)cc1Cc1ccccc1,Potency,[8],> 92 µM
same,Potency,[6],> 92 µM
same,Potency,[9],> 92 µM
same,Potency,[7],> 92 µM
same,Potency,[10],> 92 µM
O=[N+]([O-])c1cc([As](=O)(O)O)ccc1O,outcome,[2],inactive
same,"activity change, negative = inhibition",[3]; at 17.2 µM (top of the series),-8.47%
same,"activity, negative = inhibition",[4]; at 17.2 µM (top of the series),10.9%
same,Potency,[5],> 20.6 µM
Fc1ccc(C(OCCN2CCN(CCCc3ccccc3)CC2)c2ccc(F)cc2)cc1,outcome,[2],inactive
same,"activity, negative = inhibition",[4]; at 17.2 µM (top of the series),-6.45%
same,"activity, negative = inhibition",[4]; at 38 µM (top of the series),-18.6%
same,Potency,[5],> 46 µM and > 20.6 µM
